Rows were chosen to be rich in hits. Some 6.1% of all compounds tested hit in one or more screens of this group.
D1 ag: agonists of human D1 dopamine receptor; HEK293 T-REx D1 cells, calcium flux, agonist mode; actives 1% (n = 360,000); P21728; activation, % at 2 µM; in the data active = activation above about 30%; also: 0% is about no effect
Target sequence (P21728 whole entry, looked up): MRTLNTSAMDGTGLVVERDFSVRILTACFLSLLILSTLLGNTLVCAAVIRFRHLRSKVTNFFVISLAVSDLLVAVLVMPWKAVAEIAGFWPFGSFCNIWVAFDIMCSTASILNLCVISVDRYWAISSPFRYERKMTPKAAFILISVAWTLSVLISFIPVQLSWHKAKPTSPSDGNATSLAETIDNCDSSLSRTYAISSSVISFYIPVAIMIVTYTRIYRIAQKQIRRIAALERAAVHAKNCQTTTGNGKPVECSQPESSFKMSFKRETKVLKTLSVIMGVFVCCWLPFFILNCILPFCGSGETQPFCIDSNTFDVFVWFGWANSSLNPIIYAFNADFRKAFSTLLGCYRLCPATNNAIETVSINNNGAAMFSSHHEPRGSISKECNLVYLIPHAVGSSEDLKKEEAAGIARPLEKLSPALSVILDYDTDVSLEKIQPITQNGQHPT
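Agonism was scored from calcium flux recorded over 180 s (1 read/s) after pintool compound addition, following a 10-cycle baseline. Cells were inducible force-coupled HEK293 TREx D1, plated overnight at 30 C and loaded with no-wash calcium dye.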
D3 ag: D3 dopamine receptor (human) agonism. D3R DiscoveRx beta-arrestin cells, luminescence, 90 min. max activation, %. actives 0.58% (n = 410,000); in the data active = max activation above about 30%; also: 0% is about no effect
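Agonist-mode cell screen: cells plated at 1500/well and incubated overnight at 37 °C, then exposed to library compounds for 90 min at 37 °C. Detection reagent was added for 30–60 min at room temperature, and luminescence was read.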
D1 antag: antagonists of human D1 dopamine receptor | HEK293 TREx D1 cells, calcium flux, dopamine EC80; active compounds read low | actives 3.2% (n = 360,000) | AID 504652 | activity change, negative = inhibition, % at 10 µM; in the data active = activity change below about -30%; also: % is scaled to controls: 0 for no effect and ±100 for the full control effect
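Tetracycline-induced HEK293 T-REx cells with force-coupled D1 receptor were loaded with a no-wash calcium dye. Compound was added after a 10 s baseline and read kinetically for 180 s; EC80 dopamine was then added and calcium flux followed another 180 s.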
DRD3 antagonist: blocks the human D3 dopamine receptor; P35462; D3R cells, DiscoveRx beta-arrestin luminescence, antagonist mode; active compounds read low; max response, negative = inhibition, %; actives 2.5% (n = 360,000); AID 652054; in the data active = max response below about -50%; also: % is scaled to controls: 0 for no effect and ±100 for the full control effect
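Cells expressing the human receptor were seeded at 1500 cells/well, incubated overnight at 37 degrees C in 5% CO2, then exposed to library compounds with dopamine controls for 90 minutes at 37 degrees C before luminescent detection.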
D1 potentiator: human D1 dopamine receptor positive modulation | actives 0.036% (n = 360,000) | P21728 | HEK293 TREx D1 cells, calcium flux, dopamine EC20 potentiation | potentiation, % at 10 µM; in the data active = potentiation above about 30%; also: 0% is about no effect
An asterisk follows results filed as active; ? = inconclusive; . = not tested or not shown; ! = not confirmed by another sample.

SMILES | D1 ag | D3 ag | D1 antag | DRD3 antagonist | D1 potentiator
OCCNc1nc(NCCC2=CCCCC2)nc(N2CCOCC2)n1 | 1.0 | 0.8 | -54.3* | -4.7 | -12.2
COc1ccc(CNC(=O)C(C)n2c(=O)cc(C)c3c(C)nn(-c4ccccc4)c32)cc1 (stereo not given) | -1.1 | 8.0 | -53.7* | . | -6.1
COc1ccccc1-c1noc(-c2ccc(NCc3ccco3)c([N+](=O)[O-])c2)n1 | 5.1 | -6.2 | -12.2 | . | 0.7
Cc1ccc(S(=O)(=O)C(CNC(=O)C(=O)NCc2ccc(Cl)cc2)c2cccs2)cc1 (stereo not given) | 11.3 | -11.3 | . | . | -1.8
O=c1oc2ccccc2cc1-c1ccc(O)cc1O | 2.4 | 3.8 | -31.5* | -1.7 | -1.9
COc1ccc(NC(=O)CN2C(=O)C(C)(C)c3ccccc32)cc1Cl | 4.0 | 3.2 | -50.2* | . | -0.6
O=C(NC1CCN(C(=S)NCCc2ccccc2)CC1)C1CCCCC1 | 6.7 | 4.0 | -34.0* | 8.4 | -9.9
COc1cccc(-n2c(SCC(=O)N3CCCc4ccccc43)nc3c([nH]c4ccccc43)c2=O)c1 | 0.3 | -3.1 | -35.1* | . | 2.9
Cc1ccccc1-c1noc(CSc2nnc(-c3ccncc3)n2-c2ccc(F)cc2)n1 | 1.0 | 5.6 | -4.9 | . | -4.5
O=C(NCCCN1CCOCC1)c1ccc2c(c1)N(Cc1ccccc1)C(=O)c1ccccc1S2 | 4.2 | -2.1 | 9.1 | 8.7 | 0.1
Cc1cccc(C)c1NC(=O)CN(Cc1ccccc1)Cc1ccccc1 | . | -5.8 | . | 15.3 | .
O=C(NC1CC2CCCC(C1)N2Cc1ccccc1)c1ccc([N+](=O)[O-])cc1 (stereo not given) | 4.4 | -19.9 | -56.6* | -88.6* | 0.8
CC(CCc1ccccc1)NC(=O)COC(=O)c1ccc(NC(N)=O)cc1 (stereo not given) | 0.9 | 0.4 | -4.2 | 1.8 | -4.5
O=C(O)COc1ccccc1/C=N/NC(=O)CSc1nc2ccccc2n1Cc1ccccc1Cl | 0.1 | 9.7 | 1.1 | -10.8 | -0.1
FC(F)(F)c1cccc(N2CCN(CC3CC4C=CC3C4)CC2)c1 (stereo not given) | 5.1 | -22.8 | 8.7 | -72.4* | -0.9
CN(C(=O)COC(=O)C1CCN(S(=O)(=O)c2ccc3c(c2)OCCO3)CC1)C1CCS(=O)(=O)C1 (stereo not given) | 1.0 | 1.8 | 9.3 | 10.2 | -12.1
CCOC(=O)[C@@H]1[C@H]2COc3cc(OC)ccc3[C@@H]2N2C(=O)N(c3ccc(C(F)(F)F)cc3)C(=O)[C@]12C | 7.9 | 46.3* | -10.9 | 4.7 | -4.9
CCc1ccc(S(=O)(=O)Nc2ccc3oc(C)c(C(=O)OCCOC)c3c2)cc1 | 21.7 | 8.6 | -42.7* | . | 1.1
Cc1ccc2c(c1)N(C(=O)CCC(=O)NC1CCC(C)CC1)CCO2 (stereo not given) | 0.2 | -12.0 | -8.0 | -95.9* | -0.9
CCc1ccc(OCC(=O)N(Cc2ccc(OC)cc2)C2CCS(=O)(=O)C2)cc1 (stereo not given) | 4.1 | 11.7 | 0.9 | . | -0.7
CN1CCc2cc(O)c(O)cc2C(c2ccccc2)C1 (stereo not given) | 0.3 | 107.9* | -87.6* | 1.1 | -7.2
COc1ccc(NC(=O)c2cccc(OC(=S)N3CCOCC3)c2)cc1 | 2.7 | 1.4 | -0.4 | 1.4 | -1.1
COc1ccc(C(=O)c2c(C)c3ccccc3n2CC(O)CNC(C)C)cc1 (stereo not given) | 59.7* | -7.3 | -20.5 | -17.2 | 0.1
Cc1nnc(SCC2=C(C(=O)O)N3C(=O)C(NC(=O)c4cccc(F)c4F)C3SC2)s1 (stereo not given) | 1.6 | -1.6 | -73.3* | -11.4 | -9.3
COC(=O)c1cc2nc(-c3ccc(OC)c(OC)c3)cc(C(F)(F)F)n2n1 | 1.0 | 0.0 | 5.9 | -69.8* | -0.3
SMILES | D1 ag | D3 ag | D1 antag | DRD3 antagonist | D1 potentiator
CNC[C@@H]1CC[C@@H](N)[C@@H](O[C@H]2[C@H](O)[C@@H](O[C@H]3OC[C@](C)(O)[C@H](NC)[C@H]3O)[C@H](N)C[C@@H]2N)O1 | . | 2.5 | . | . | .
Cc1cc(C)cc(NS(=O)(=O)c2ccc(NC(=S)NC(=O)c3cccs3)cc2)c1 | 7.3 | -18.3 | -28.8 | -84.0* | -6.0
Cc1ccc(CNC(=O)c2c(-c3ccccc3F)noc2C)o1 | -1.7 | -14.4 | 7.5 | . | -1.2
COc1ccc(CN2CCN(C(=O)c3cccnc3)CC2)cc1Br | 1.3 | -21.1 | -34.2* | ? | -4.9
CN(Cc1ccccc1)C(=O)c1nc[nH]c1C(=O)N1CCc2ccccc2C1 | -1.4 | 9.6 | . | 12.1 | -0.3
CN(C)CCCNC(=O)C(=O)NCC(c1ccc2c(c1)OCO2)N1CCOCC1 (stereo not given) | 1.2 | -6.1 | 8.0 | . | -3.4
Cc1c(Cl)cccc1NC(=O)CCCn1nc([N+](=O)[O-])cc1C | 2.2 | 4.2 | -8.7 | -19.7 | 2.2
Nc1nonc1-c1nc2ccccc2n1Cc1cccc(Cl)c1 | 2.9 | -0.2 | -5.4 | . | -0.1
COc1ccc(CCNc2nnc(Sc3nnnn3-c3ccccc3)s2)cc1OC | 3.2 | 7.8 | -52.7* | 27.3 | -5.6

Assay outcomes deposited in PubChem by National Center for Advancing Translational Sciences (NCATS).
